Measurements: the supplement of paper PMC9492666
Structures can show the parent of a compound that is named as a salt.

What follows are compounds tested on MDA-MB-231 (assay: relative cell viability, compound + RSL3, vs DMSO (fraction of DMSO control); higher = less growth inhibition). Conditions: 72 h.
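Further: breast cancer cell viability read out with the CCK-8 kit after co-treatment of each compound with the ferroptosis inducer RSL3.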

| SMILES | relative cell viability |
| --- | --- |
| c1ccc([C@H]2CN3CCSC3=N2)cc1 [Levamisole hydrochloride] + COC(=O)c1ccc([C@H]2c3[nH]c4ccccc4c3C[C@H](C(=O)OC)N2C(=O)CCl)cc1 [RSL3] | 0.53 |
| COC(=O)/C=C/c1cccc(N(Cc2ccc(-c3ccc(N(C)C)cc3)cc2)C(=O)C2CCCCC2)c1 [Fexaramine] + COC(=O)c1ccc([C@H]2c3[nH]c4ccccc4c3C[C@H](C(=O)OC)N2C(=O)CCl)cc1 [RSL3] | 0.601 |
| O=C(OC(C(F)(F)F)C(F)(F)F)N1CCN(Cc2ccc(C(F)(F)F)cc2N2CCCC2)CC1 + COC(=O)c1ccc([C@H]2c3[nH]c4ccccc4c3C[C@H](C(=O)OC)N2C(=O)CCl)cc1 [RSL3] | 0.613 |
| Nc1cccc(S(=O)(=O)N2CCCN(S(=O)(=O)c3ccc4c(c3)OCCO4)CC2)c1 + COC(=O)c1ccc([C@H]2c3[nH]c4ccccc4c3C[C@H](C(=O)OC)N2C(=O)CCl)cc1 [RSL3] | 0.632 |
| COc1cc(N(C)C)cc(CN(C)CCc2ccc([N+](=O)[O-])cc2)c1O [CDC25 Phosphatase Inhibitor I] + COC(=O)c1ccc([C@H]2c3[nH]c4ccccc4c3C[C@H](C(=O)OC)N2C(=O)CCl)cc1 [RSL3] | 0.886 |
| Cc1nc2c([nH]1)c(=O)n(C)c(=O)n2Cc1ccco1 [Furafylline] + COC(=O)c1ccc([C@H]2c3[nH]c4ccccc4c3C[C@H](C(=O)OC)N2C(=O)CCl)cc1 [RSL3] | 0.596 |
| COc1cccc(-n2c(=O)[nH]c3cc(Cl)n(-c4ccc(-c5cccc(OC)c5O)cc4)c3c2=O)c1 + COC(=O)c1ccc([C@H]2c3[nH]c4ccccc4c3C[C@H](C(=O)OC)N2C(=O)CCl)cc1 [RSL3] | 0.572 |
| CCCCCCCCCCCCCCCC(=O)NCCO [Palmidrol] + COC(=O)c1ccc([C@H]2c3[nH]c4ccccc4c3C[C@H](C(=O)OC)N2C(=O)CCl)cc1 [RSL3] | 0.77 |
| CCCC[S+]([O-])c1sc2nc(-c3cccs3)cc(-c3ccccc3)c2c1N (stereo not drawn) + COC(=O)c1ccc([C@H]2c3[nH]c4ccccc4c3C[C@H](C(=O)OC)N2C(=O)CCl)cc1 [RSL3] | 0.513 |
| CCCCCCCCCCCCCCOc1ccc(C(=O)OCC(=O)N(C)CC(=O)OCC)o1 [Olumacostat Glasaretil] + COC(=O)c1ccc([C@H]2c3[nH]c4ccccc4c3C[C@H](C(=O)OC)N2C(=O)CCl)cc1 [RSL3] | 0.278 |
| CN(C)C(=N)NC(=N)N [Metformin] + COC(=O)c1ccc([C@H]2c3[nH]c4ccccc4c3C[C@H](C(=O)OC)N2C(=O)CCl)cc1 [RSL3] | 0.542 |
| CCCc1c(OCCCOc2ccc(OCC(=O)O)cc2)ccc(C(C)=O)c1O + COC(=O)c1ccc([C@H]2c3[nH]c4ccccc4c3C[C@H](C(=O)OC)N2C(=O)CCl)cc1 [RSL3] | 0.757 |
| NC(=O)c1ncn([C@@H]2O[C@H](CO)[C@@H](O)[C@H]2O)c1N [AICAR (Acadesine)] + COC(=O)c1ccc([C@H]2c3[nH]c4ccccc4c3C[C@H](C(=O)OC)N2C(=O)CCl)cc1 [RSL3] | 0.584 |
| CC(=O)N1CCN(c2ccc(OCC3COC(Cn4ccnc4)(c4ccc(Cl)cc4Cl)O3)cc2)CC1 (stereo not drawn) [Ketoconazole] + COC(=O)c1ccc([C@H]2c3[nH]c4ccccc4c3C[C@H](C(=O)OC)N2C(=O)CCl)cc1 [RSL3] | 0.488 |
| CCOP(=O)(OCC)C(=Cc1cc(C(C)(C)C)c(O)c(C(C)(C)C)c1)P(=O)(OCC)OCC + COC(=O)c1ccc([C@H]2c3[nH]c4ccccc4c3C[C@H](C(=O)OC)N2C(=O)CCl)cc1 [RSL3] | 0.448 |
| CN(C)c1cccc(-c2c3c(=O)n(-c4ccccc4Cl)[nH]c3cc(=O)n2C)c1 + COC(=O)c1ccc([C@H]2c3[nH]c4ccccc4c3C[C@H](C(=O)OC)N2C(=O)CCl)cc1 [RSL3] | 0.579 |
| O=C(Nc1cnccc1Cl)N1CCN(Cc2ccc3c(c2)OC(F)(F)O3)CC1 + COC(=O)c1ccc([C@H]2c3[nH]c4ccccc4c3C[C@H](C(=O)OC)N2C(=O)CCl)cc1 [RSL3] | 0.568 |
| CCC(=O)Nc1cccc(Oc2nc(Nc3ccc(N4CCN(C)CC4)cc3OC)ncc2Cl)c1 + COC(=O)c1ccc([C@H]2c3[nH]c4ccccc4c3C[C@H](C(=O)OC)N2C(=O)CCl)cc1 [RSL3] | 0.3 |
